The source made the active and inactive calls. Unless noted, no rule for the calls is given here.
Key:
[1] = tested on: XIP peptide (Xip251-270) binding; assay: XIP fragment 251-270 binding compounds – biochemical, small-molecule microarray, fluorescence 635/667 nm, 0.1 µg/mL protein, primary screen (AID 1182); details: fluorescent protein binding, 635 nm, higher = more signal, called active from +8 up or from −8 down
[2] = tested on: XIP peptide (Xip251-270); assay: compounds binding XIP fragment 251-270 – biochemical, small-molecule microarray, fluorescence 635/667 nm, 0.5 µg/mL protein, primary screen (AID 1183); details: fluorescence 635 nm, higher = more signal
[3] = blood-stage malaria parasite viability loss – strain 3D7, DAPI fluorescence, 100 nL, primary screen (AID 1184);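 also: parasites grown inside human red blood cells in medium with human serum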; details: P. falciparum 3D7 growth, 3 d, higher = more signal
[4] = target: Homeobox protein Hox-A13 (Mus musculus) (UniProt Q62424); assay: disruptors of Hoxa13 oligonucleotide interaction – biochemical, fluorescence polarization, labeled oligonucleotide, primary screen (AID 1185); details: Hoxa13:DNA binding, 15 min, higher = more signal, called active from +8 up or from −8 down
[5] = blockers of DNA damage checkpoint Chk1 activation – imaging, HeLa, hydroxyurea, phospho-Chk1 antibody, percent positive cells, primary screen (AID 1186); details: hydroxyurea-induced phospho-Chk1 immunofluorescence imaging, higher = more signal
[6] = blockers of DNA damage checkpoint Chk1 activation – imaging, HeLa, hydroxyurea, phospho-Chk1 nuclear intensity, primary screen (AID 1187); details: hydroxyurea-induced phospho-Chk1 immunofluorescence imaging, higher = more signal

Sequence of Homeobox protein Hox-A13 (Mus musculus) (Q62424 whole entry, looked up): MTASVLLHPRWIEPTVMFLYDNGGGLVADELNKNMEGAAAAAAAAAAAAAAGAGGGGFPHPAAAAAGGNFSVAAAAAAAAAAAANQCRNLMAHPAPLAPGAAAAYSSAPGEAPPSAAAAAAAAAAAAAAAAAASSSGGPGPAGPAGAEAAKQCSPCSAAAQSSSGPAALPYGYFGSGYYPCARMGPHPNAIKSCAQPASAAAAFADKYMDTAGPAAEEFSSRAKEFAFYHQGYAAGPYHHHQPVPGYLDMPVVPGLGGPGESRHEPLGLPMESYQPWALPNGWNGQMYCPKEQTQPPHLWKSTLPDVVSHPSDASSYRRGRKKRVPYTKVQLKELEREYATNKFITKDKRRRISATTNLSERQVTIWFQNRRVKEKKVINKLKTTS

Structure (SMILES): O=C(N1CCOCC1)[C@]1(CCS(=O)(=O)c2ccccc2)N=C(c2ccc(OCCCO)cc2)O[C@@H]1c1ccccc1
- composite z-score [1]: 1.24 (inactive)
- composite z-score [2]: 0.717
- z-score [3]: -2.21
- z-score [4]: -4.54 (inactive)
- z-score [5]: -0.141 (inactive)
- z-score [6]: 0.0352 (inactive)

Structure (SMILES): COc1cccc(C)c1NC(=O)O[C@H]1[C@H](OC(=O)Nc2ccccc2-c2ccccc2)[C@@H](OC(=O)Nc2ccccc2-c2ccccc2)[C@@H](OC)O[C@@H]1CO
- composite z-score [1]: 1.22 (inactive)
- composite z-score [2]: 0.89
- z-score [3]: -2.26
- z-score [4]: -3.57 (inactive)
- z-score [5]: 0.609 (inactive)
- z-score [6]: 0.604 (inactive)

Structure (SMILES): COc1ccc([Si](C)(C)[C@H]2[C@H](CC(=O)N3CCC[C@H]3CO)O[C@@]3(C(=O)N(C)c4c(Br)cc(C)cc43)[C@@H]2C)cc1
- composite z-score [1]: 1.14 (inactive)
- composite z-score [2]: 0.341
- z-score [3]: -1.56
- z-score [4]: -5.84 (inactive)
- z-score [5]: 0.27 (inactive)
- z-score [6]: 0.523 (inactive)

Structure (SMILES): O=C/C=C/c1ccc(-c2ccccc2)cc1
- composite z-score [1]: -1.46 (inactive)
- composite z-score [2]: -0.548
- z-score [3]: 0.886
- z-score [4]: -1.34 (inactive)
- z-score [5]: 0.236 (inactive)
- z-score [6]: 0.792 (inactive)

Structure (SMILES): COc1ccc([Si](C)(C)[C@H]2[C@H](CC(=O)N3CCC[C@H]3CO)O[C@@]3(C(=O)N(Cc4cccc(N5CCCCC5=O)c4)c4ccccc43)[C@@H]2C)cc1
- composite z-score [1]: 2.57 (inactive)
- composite z-score [2]: 0.714
- z-score [3]: -1.33
- z-score [4]: -3.23 (inactive)
- z-score [5]: -0.319 (inactive)
- z-score [6]: 0.519 (inactive)

Structure (SMILES): C=CCOC(=O)[C@H]1[C@@H]2C(=O)O[C@@H](c3ccccc3)[C@@H](c3ccccc3)N2[C@@H](c2ccc(OCCOC(=O)[C@H]3C[C@H]4C(=O)NCC(=O)N4[C@H]3c3ccc(O)cc3)cc2)[C@]12C(=O)Nc1ccccc12
- composite z-score [1]: 0.758 (inactive)
- composite z-score [2]: 0.81
- z-score [3]: -1.56
- z-score [4]: -0.844 (inactive)
- z-score [5]: -0.374 (inactive)
- z-score [6]: 0.182 (inactive)

Structure (SMILES): C=CCNC(=O)[C@H]1[C@@H]2C(=O)O[C@@H](c3ccccc3)[C@@H](c3ccccc3)N2[C@@H](c2ccc(O)cc2)[C@]12C(=O)Nc1ccc(C#CCC(C(=O)OC)C(=O)OC)cc12
- composite z-score [1]: 0.835 (inactive)
- composite z-score [2]: 0.764
- z-score [3]: -0.214
- z-score [4]: -2.88 (inactive)
- z-score [5]: 0.0976 (inactive)
- z-score [6]: 0.543 (inactive)

Structure (SMILES): O=C1O[C@H](c2ccccc2)[C@H](c2ccccc2)N2[C@H]1[C@@H](C(=O)O)[C@]1(C(=O)Nc3ccc(C#CC4(O)CCCCCC4)cc31)[C@H]2c1ccccc1OCCO
- composite z-score [1]: 0.168 (inactive)
- composite z-score [2]: 0.779
- z-score [3]: -0.21
- z-score [4]: -5.71 (inactive)
- z-score [5]: 0.152 (inactive)
- z-score [6]: 0.579 (inactive)

Structure (SMILES): O=C1NC(=O)C2C1C=CC(C(O)C(c1ccccc1)c1ccccc1)N2Nc1ccccn1 (stereo unspecified)
- composite z-score [1]: 0.21 (inactive)
- composite z-score [2]: 0.797
- z-score [3]: -0.315
- z-score [4]: -5.58 (inactive)
- z-score [5]: -0.12 (inactive)
- z-score [6]: -0.319 (inactive)

Structure (SMILES): COc1cc(CO)cc(I)c1O[C@H]1C=C(C(=O)NCCO)C[C@@H](N(CCN2CCOCC2)C(=O)C2CCCO2)[C@@H]1O (stereo partly specified)
- composite z-score [1]: 0.0188 (inactive)
- composite z-score [2]: 0.0326
- z-score [3]: 0.0945
- z-score [4]: -1.59 (inactive)
- z-score [5]: -0.866 (inactive)
- z-score [6]: -0.723 (inactive)

Structure (SMILES): C=CC[C@H](O)c1ccc(O)c2ccccc12
- composite z-score [1]: 0.0693 (inactive)
- composite z-score [2]: 0.512
- z-score [3]: -1.36
- z-score [4]: -2.1 (inactive)
- z-score [5]: 0.835 (inactive)
- z-score [6]: 1.01 (inactive)

Structure (SMILES): COC(=O)[C@@]1(Cc2ccc(F)cc2)[C@H]2c3cc(C(=O)N4CCCC4)n(CCSCCO)c3C[C@H]2CN1C(=O)c1ccccc1
- composite z-score [1]: 0.159 (inactive)
- composite z-score [2]: -0.279
- z-score [3]: -1.41
- z-score [4]: -4.82 (inactive)
- z-score [5]: 0.685 (inactive)
- z-score [6]: 0.827 (inactive)

Structure (SMILES): C=C(C(=O)CC[C@@H](OC(=O)c1ccccc1-c1ccccc1C(=O)O)c1cccc(OCCO)c1)C(C)C
- composite z-score [1]: 0.0145 (inactive)
- composite z-score [2]: 0.25
- z-score [3]: -2.01
- z-score [4]: -4.86 (inactive)
- z-score [5]: -0.0826 (inactive)
- z-score [6]: -0.0465 (inactive)

Structure (SMILES): CCCCCN1CC=CC23O[C@@H]4/C=C\CCCOC(=O)C4[C@H]2C(=O)N(CCO)[C@@H]3C1=O (stereo partly specified)
- composite z-score [1]: -0.0751 (inactive)
- composite z-score [2]: 0.663
- z-score [3]: -1.31
- z-score [4]: -3.77 (inactive)
- z-score [5]: 0.169 (inactive)
- z-score [6]: 0.205 (inactive)

Structure (SMILES): COC(=O)c1ccc(OC)c(/C=C\CC(OC(=O)c2ccncc2)c2ccccc2)c1 (stereo unspecified)
- composite z-score [1]: 0.601 (inactive)
- composite z-score [2]: 0.146
- z-score [3]: -1.33
- z-score [4]: -5.02 (inactive)
- z-score [5]: -0.843 (inactive)
- z-score [6]: -0.432 (inactive)

Structure (SMILES): C=CCNC(=O)[C@@H]1[C@H]2C(=O)O[C@H](c3ccccc3)[C@H](c3ccccc3)N2[C@H](c2ccc(O)cc2)[C@@]12C(=O)N(C(=O)OCCOC)c1ccc(C#CCC(C(=O)OC)C(=O)OC)cc12
- composite z-score [1]: 0.891 (inactive)
- composite z-score [2]: 0.756
- z-score [3]: -1.7
- z-score [4]: -1.28 (inactive)
- z-score [5]: -0.0611 (inactive)
- z-score [6]: -0.187 (inactive)

Structure (SMILES): COC(=O)[C@@]1(Cc2ccc(F)cc2)[C@H]2c3cc(C(=O)N(C)C)n(Cc4cccc5ccccc45)c3C[C@H]2CN1C(=O)c1ccccc1
- composite z-score [1]: 0.0361 (inactive)
- composite z-score [2]: 0.891
- z-score [3]: -1.51
- z-score [4]: -4.81 (inactive)
- z-score [5]: 0.406 (inactive)
- z-score [6]: 0.252 (inactive)

Structure (SMILES): C=C(COC)/C(=C/C[C@@H](OC(=O)c1ccncc1)c1ccccc1OCCO)c1cnc2ccccc2c1
- composite z-score [1]: 0.882 (inactive)
- composite z-score [2]: 0.745
- z-score [3]: -3.1
- z-score [4]: -4.25 (inactive)
- z-score [5]: 0.112 (inactive)
- z-score [6]: -0.291 (inactive)

Structure (SMILES): CCOC(=O)C[C@H]1[C@H](OC(=O)c2cc3ccccc3oc2=O)[C@@H](NC(=O)Cc2ccc(OC)cc2)c2cc(OCCCO)ccc2N1C(=O)Cc1ccc(OC)cc1
- composite z-score [1]: -0.0664 (inactive)
- composite z-score [2]: 0.0609
- z-score [3]: -0.912
- z-score [4]: -5.1 (inactive)
- z-score [5]: 0.212 (inactive)
- z-score [6]: 0.199 (inactive)

Structure (SMILES): CC1C2C(CCCO)=CC(C3C(=O)N(C)C(=O)C23)N1Cc1cccc(OC(F)(F)F)c1 (stereo unspecified)
- composite z-score [1]: 1.17 (inactive)
- composite z-score [2]: 0.806
- z-score [3]: -1.7
- z-score [4]: -7.46 (inactive)
- z-score [5]: -0.324 (inactive)
- z-score [6]: -0.301 (inactive)

Structure (SMILES): COc1cc2c(cc1OC)CN(C(=O)[C@@H]1[C@H]3C(=O)O[C@H](c4ccccc4)[C@H](c4ccccc4)N3[C@H](c3ccc(O)cc3)[C@@]13C(=O)Nc1ccc(C#CC4=CCCCC4)cc13)CC2
- composite z-score [1]: 0.715 (inactive)
- composite z-score [2]: 0.535
- z-score [3]: -0.75
- z-score [4]: 2.74 (inactive)
- z-score [5]: 0.0655 (inactive)
- z-score [6]: 0.407 (inactive)

Structure (SMILES): COc1cccc(C)c1NC(=O)O[C@H]1[C@H](OC(=O)Nc2ccccc2)[C@@H](OC(=O)Nc2ccccc2)[C@@H](OC)O[C@@H]1CO
- composite z-score [1]: 1.3 (inactive)
- composite z-score [2]: 0.912
- z-score [3]: -2.57
- z-score [4]: -4.95 (inactive)
- z-score [5]: -0.515 (inactive)
- z-score [6]: -0.515 (inactive)

Structure (SMILES): COC(=O)[C@@]1(Cc2ccccc2)[C@H]2c3cc(C(=O)N(C)C)n(CCF)c3C[C@H]2CN1C(=O)c1ccccc1
- composite z-score [1]: 1.3 (inactive)
- composite z-score [2]: -0.504
- z-score [3]: -0.684
- z-score [4]: -4.95 (inactive)
- z-score [5]: -0.441 (inactive)
- z-score [6]: -0.748 (inactive)

Structure (SMILES): O=C1NC(=O)C2C1C=CC(C(O)C1CCCCC1)N2Nc1ccccn1 (stereo unspecified)
- composite z-score [1]: -0.275 (inactive)
- composite z-score [2]: 0.27
- z-score [3]: 0.582
- z-score [4]: -2.17 (inactive)
- z-score [5]: 1.04 (inactive)
- z-score [6]: 1.39 (inactive)

Structure (SMILES): O=C1OCC=C[C@H]2OC34C=CCN(Cn5nnc6ccccc65)C(=O)[C@H]3N(CCO)C(=O)[C@@H]4[C@@H]12 (stereo partly specified)
- composite z-score [1]: -0.149 (inactive)
- composite z-score [2]: -0.884
- z-score [3]: 1.12
- z-score [4]: -4.12 (inactive)
- z-score [5]: -0.743 (inactive)
- z-score [6]: -0.287 (inactive)

Structure (SMILES): O=C1C2C=CC(C(O)c3ccccn3)N(Nc3ccc([N+](=O)[O-])cc3)C2C(=O)N1c1ccccc1 (stereo unspecified)
- composite z-score [1]: 0.406 (inactive)
- composite z-score [2]: 0.0784
- z-score [3]: -0.22
- z-score [4]: -5.58 (inactive)
- z-score [5]: 1.25 (inactive)
- z-score [6]: -0.213 (inactive)
